Bioassay records from PubChem BioAssay.
TRHR enhancer: TRH receptor (human) allosteric enhancement. P34981. TRHR cells, fluo-8 calcium fluorescence, EC20 TRH enhancement. enhancement, % at 2 µM. 360,000 tested, 0.66% active; in the data active means enhancement above about 30%
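TRHR-expressing cells loaded with fluo-8 calcium dye were read kinetically (ex 480/em 530) during compound addition, then stimulated with an EC20 of TRH (10 nM final). Enhancement of the Gq-mediated intracellular calcium response was scored.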
D1 antag: human D1 dopamine receptor antagonism. P21728. HEK293 TREx D1 cells, calcium flux, dopamine EC80; hits give low values. activity change, negative = inhibition, % at 10 µM. 360,000 tested, 3.2% active; in the data active means activity change below about -30%
Target sequence (P21728 whole entry, looked up): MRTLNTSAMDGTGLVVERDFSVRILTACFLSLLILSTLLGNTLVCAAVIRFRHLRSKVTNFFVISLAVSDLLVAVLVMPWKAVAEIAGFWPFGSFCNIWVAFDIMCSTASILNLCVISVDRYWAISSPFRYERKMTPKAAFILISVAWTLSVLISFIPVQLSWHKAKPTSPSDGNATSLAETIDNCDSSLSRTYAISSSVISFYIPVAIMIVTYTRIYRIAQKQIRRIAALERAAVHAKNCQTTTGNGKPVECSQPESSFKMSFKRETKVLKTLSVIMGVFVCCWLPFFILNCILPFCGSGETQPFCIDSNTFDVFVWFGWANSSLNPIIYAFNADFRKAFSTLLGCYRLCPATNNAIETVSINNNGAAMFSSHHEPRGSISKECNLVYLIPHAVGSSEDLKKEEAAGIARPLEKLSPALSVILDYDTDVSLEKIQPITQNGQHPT
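Kinetic fluorescence of a calcium dye serves as the read-out. D1-expressing Hek293 Trex cells, induced overnight at 30 C, are exposed to compound for 180 s before an EC80 dopamine addition, then read 180 s further.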
D1 potentiator: potentiators of human D1 dopamine receptor; HEK293 TREx D1 cells, calcium flux, dopamine EC20 potentiation; potentiation, % at 10 µM; 360,000 tested, 0.036% active; AID 504651; in the data active means potentiation above about 30%
D1 ag: human D1 receptor agonism; P21728; HEK293 T-REx D1 cells, calcium flux, agonist mode; activation, % at 2 µM; 360,000 tested, 1% active; AID 504660
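Agonism was scored from calcium flux recorded over 180 s (1 read/s) after pintool compound addition, following a 10-cycle baseline. Cells were inducible force-coupled HEK293 TREx D1, plated overnight at 30 C and loaded with no-wash calcium dye.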
TRHR agonist: agonists of human TRH receptor; TRHR cells, calcium flux fluo-8, FDSS agonist mode; activation, % at 2 µM; 360,000 tested, 0.18% active
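Agonist-mode FDSS calcium read (Ex 480/Em 530, 1 s cycles) in 1536-well TRHR cells with fluo-8 dye, after 10-cycle baseline and 23 nL compound addition; TRH at EC20 (10 nM final) added afterwards for the enhancer phase.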
Numbers stand for hits. Only some compounds are listed: those with a hit (about 4.6% of all), similar ones and a draw of the others. Unless noted, no stated cut-off is given here; in the data, active means activation above about 30%; inactive means the rest.

O=S(=O)(c1cc(F)ccc1F)N1CCN(c2ccccn2)CC1 was read as TRHR enhancer inactive, D1 antag -52, D1 potentiator inactive, D1 ag inactive and TRHR agonist inactive.
COc1ccc(CCN2C(=O)CSC2=Nc2ccc(C(C)C)cc2)cc1OC was read as TRHR enhancer inactive, D1 antag -43, D1 potentiator inactive, D1 ag inactive and TRHR agonist inactive.
`Oc1ccc(/C=N/Nc2nn3cnnc3c3ccccc23)cc1` gave TRHR enhancer inactive, D1 antag -51.1, D1 potentiator inactive, D1 ag inactive and TRHR agonist inactive.
For O=C(Nc1cccc(Cl)c1)c1cc(N=Nc2ccc([N+](=O)[O-])cc2Cl)ccc1O the results were TRHR enhancer inactive, D1 antag -54, D1 potentiator inactive, D1 ag inactive and TRHR agonist inactive.
Cc1ccc(OCCn2c(COc3ccc(Cl)cc3)nc3ccccc32)cc1 was read as TRHR enhancer inactive, D1 antag inactive, D1 potentiator inactive, D1 ag 47.4 and TRHR agonist inactive.
For CC(C)Oc1ccc(/C=C(/NC(=O)c2ccccc2)C(=O)NC(Cc2ccccc2)C(=O)O)cc1 (stereo unspecified) the results were TRHR enhancer inactive, D1 antag inactive, D1 ag inactive and TRHR agonist inactive.
Screening Cc1ccc(NC(=O)CCCn2c(=O)c3cccn3c3ccccc32)c(C)c1 returned TRHR enhancer inactive, D1 antag inactive, D1 potentiator inactive, D1 ag inactive and TRHR agonist inactive.
Screening COc1ccccc1CNC(=O)C1CCN(C(=O)N(C)C)CC1 returned TRHR enhancer inactive, D1 antag -38, D1 potentiator inactive, D1 ag inactive and TRHR agonist inactive.
CCC(NC(=O)Cc1c(C)c2ccc(OC)c(C)c2oc1=O)C(=O)NC(Cc1ccc(Cl)cc1)C(=O)O (stereo unspecified) was read as TRHR enhancer inactive, D1 antag inactive, D1 potentiator inactive, D1 ag inactive and TRHR agonist inactive.
CC(C)OCCCNC(=O)c1cn(C)c2ccc(S(=O)(=O)N3CCCCCC3)cc2c1=O was read as TRHR enhancer inactive, D1 antag -34.2, D1 potentiator inactive, D1 ag inactive and TRHR agonist inactive.
CCn1c(C)[n+](CCOCC[n+]2c(C)n(CC)c3cc(Cl)c(Cl)cc32)c2cc(Cl)c(Cl)cc21 was read as TRHR enhancer inactive, D1 antag -48, D1 potentiator inactive, D1 ag inactive and TRHR agonist inactive.
Screening N/C(=N\OC(=O)c1ccc(Cl)cc1)c1ccn[nH]1 returned TRHR enhancer inactive, D1 antag inactive, D1 potentiator inactive, D1 ag inactive and TRHR agonist inactive.
Cn1cccc1/C=N\NC(=O)C1COc2ccccc2O1 (stereo unspecified) was read as TRHR enhancer inactive, D1 antag -38, D1 potentiator inactive, D1 ag inactive and TRHR agonist inactive.
CCOc1ccc(NC(=O)c2oc(=O)c3ccccc3c2-c2ccc(C)cc2)cc1 was read as TRHR enhancer inactive, D1 antag inactive, D1 potentiator inactive, D1 ag inactive and TRHR agonist inactive.
Cc1c(/C=N\NC(=O)C2COc3ccc(C(C)(C)C)cc3O2)c2ccccc2n1C (stereo unspecified) was read as TRHR enhancer inactive, D1 antag -86, D1 potentiator inactive, D1 ag inactive and TRHR agonist inactive.
Screening Fc1cccc(CNCc2ccc3c(c2)OCO3)c1 returned TRHR enhancer inactive, D1 antag inactive, D1 potentiator inactive, D1 ag inactive and TRHR agonist inactive.
Screening CC(=O)c1c(C)n(-c2cccc(Cl)c2)c2ccc(O)cc12 returned TRHR enhancer inactive, D1 antag inactive, D1 potentiator inactive, D1 ag inactive and TRHR agonist inactive.
Screening O=C(NNC1=Nc2ccccc2SC1)c1ccc(F)cc1 returned TRHR enhancer inactive, D1 antag inactive, D1 potentiator inactive, D1 ag inactive and TRHR agonist inactive.
`CC(=O)Nc1ccc2c(COC(=O)[C@H](C)N3C(=O)C4CCCCC4C3=O)cc(=O)oc2c1` (stereo partly specified) gave TRHR enhancer inactive, D1 antag inactive, D1 potentiator inactive, D1 ag inactive and TRHR agonist inactive.
COc1ccc(CCNC(=O)C(=O)NCC2OCCN2S(=O)(=O)c2cccs2)cc1 (stereo unspecified) was read as TRHR enhancer inactive, D1 antag inactive, D1 potentiator inactive, D1 ag inactive and TRHR agonist inactive.
`Cc1noc(NS(=O)(=O)c2ccc(NC(=O)C(C)C)cc2)c1C` gave TRHR enhancer inactive, D1 antag inactive, D1 potentiator inactive, D1 ag inactive and TRHR agonist inactive.
For CN(CC(=O)Nc1ccccc1Cl)C(=O)CCSc1ccc(F)cc1 the results were TRHR enhancer inactive, D1 antag inactive, D1 potentiator inactive, D1 ag inactive and TRHR agonist inactive.
For O=C(Cc1ccc(-n2c(=O)[nH]c3ccsc3c2=O)cc1)NCc1cccnc1 the results were TRHR enhancer inactive, D1 antag inactive, D1 potentiator inactive, D1 ag inactive and TRHR agonist inactive.
For CCC(C)C(NC(=O)OCc1ccccc1)C(=O)NC(Cc1ccc(O)cc1)C(=O)OC (stereo unspecified) the results were TRHR enhancer inactive, D1 antag inactive, D1 potentiator inactive, D1 ag 62 and TRHR agonist inactive.
COc1ccc(C(CNC(=O)c2cccc(S(=O)(=O)Nc3ccccc3OC)c2)N2CCCC2)cc1 (stereo unspecified) was read as TRHR enhancer inactive, D1 antag inactive, D1 potentiator inactive, D1 ag inactive and TRHR agonist inactive.
For CC(C)C(NC(=O)OCc1ccccc1)C(=O)NC(Cc1ccc(O)cc1)C(=O)O (stereo unspecified) the results were TRHR enhancer inactive, D1 antag inactive, D1 potentiator inactive, D1 ag inactive and TRHR agonist inactive.
Screening COc1ccc(F)cc1S(=O)(=O)N1CCN(c2ccccn2)CC1 returned TRHR enhancer inactive, D1 antag inactive, D1 potentiator inactive, D1 ag inactive and TRHR agonist inactive.
`CCCCN(CC)C(=O)c1cccc(Cl)c1` gave TRHR enhancer inactive, D1 antag inactive, D1 potentiator inactive, D1 ag inactive and TRHR agonist inactive.
Screening CCOc1ccccc1N(CC(=O)N/N=C(\C)c1cccc(Br)c1)S(C)(=O)=O returned TRHR enhancer inactive, D1 antag inactive, D1 potentiator inactive, D1 ag inactive and TRHR agonist inactive.
For COc1ccc(C2/C=C\CN(S(=O)(=O)/C=C/c3ccccc3)CC(=O)N2Cc2ccc(F)cc2)cc1 (stereo unspecified) the results were TRHR enhancer inactive, D1 antag -36, D1 potentiator inactive, D1 ag inactive and TRHR agonist inactive.
